Assay results taken from PubChem BioAssay (Tox21).
Results filed as inconclusive are left out. A call without a number means that no potency is given here. A number with no mark means an inactive call. Active and inactive are the calls of the source. Calls follow the shape of the dose curve; as a rule, active = well fitted curve in the direction sought with a large enough effect in the repeat runs; inconclusive = weak or mixed curves; inactive = no such curve, though single readings can be large; an effect the other way counts as inactive or inconclusive.

Columns and labels:
[1] = qHTS assay to identify small molecule agonists of the RXR signaling pathway - cell viability counter screen (AID 1159529); also: series mostly up to about 77 µM; nearly all actives have a fitted effect of over 50% in size
Method in brief: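 Cell viability is measured by CellTiter-Glo luminescence, 30 min at room temperature, in wells already read for beta-lactamase. Engineered HEK 293T cells (RXR-alpha-UAS-bla) are dosed 16 hr at 37 C. Tetraoctyl ammonium bromide serves as positive control.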

[2] = qHTS assay to identify small molecule antagonists of the retinoid acid receptor (RAR) signaling pathway - cell viability counter screen (AID 1159551); also: nearly all actives have a fitted effect of over 35% in size
Method in brief: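 Seed C3RL4 cells; next day add compound, then retinol to 1 uM final; incubate 6 h at 37 C; add CellTiter-Glo; read luminescence after 30 min at RT.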

[3] = qHTS assay to identify small molecule antagonists of the retinoic acid receptor (RAR) signaling pathway (AID 1159552; also: nearly all actives have a fitted effect of over 50% in size; also: potency is read from the fitted curve at half-maximal effect)
Method in brief: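 Quantitative HTS in C3RL4 RARE-luciferase reporter cells. Compounds were added with 1 uM (final) retinol; luminescence was read after 6 hr.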

[4] = qHTS assay to identify small molecule agonists of the retinoic acid receptor (RAR) signaling pathway (AID 1159553); also: potency is read from the fitted curve at half-maximal effect
Method in brief: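 Activation of retinol signaling was monitored via a RARE luciferase reporter in C3RL4 cells. After 6 hr compound treatment at 37 C, detection reagent was added for 30 min at room temperature before luminescence reading.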

[5] = qHTS assay to identify small molecule antagonists of the estrogen related receptor (ERR) signaling pathway from Tox21 library - cell viability counter screen (AID 1224834); also: nearly all actives have a fitted effect of over 30% in size
Method in brief: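 CellTiter-Fluor fluorescence measured; ERR cells; 17.5 h compound incubation at 37 C; 30 min reagent step.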

[6] = qHTS assay to identify small molecule antagonists of the estrogen related receptor (ERR) signaling pathway - cell viability counter screen (AID 1224818);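 also: series mostly up to about 46 µM; viability measured after 17.5 h of compound exposure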
Method in brief: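 In the same ERR cell assay, compound-treated wells (17.5 h, 37 C) were multiplexed with a fluorogenic viability reagent, CellTiter-Fluor, read after 30 min to flag cytotoxic substances.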

Structure (SMILES) | Potency [1] | Potency [2] | Potency [3] | Potency [4] | Potency [5] | outcome [6]
CCOc1cc(N)c(Cl)cc1C(=O)NCC1CN(Cc2ccc(F)cc2)CCO1 (centres undefined) | inactive | inactive | inactive | inactive | – | –
COc1ccc([C@@H]2Sc3ccccc3NC(=O)[C@@H]2O)cc1 | inactive | inactive | – | – | – | –
COc1ccc(CCC(=O)c2c(O)cc(O[C@@H]3O[C@H](CO)[C@@H](O)[C@H](O)[C@H]3O[C@@H]3O[C@@H](C)[C@H](O)[C@@H](O)[C@H]3O)cc2O)cc1O | inactive | inactive | inactive | inactive | – | –
CC(C)C(=O)O | inactive | inactive | inactive | – | – | –
CCc1c2c(nc3ccc(OC(=O)N4CCC(N5CCCCC5)CC4)cc13)-c1cc3c(c(=O)n1C2)COC(=O)[C@]3(O)CC | inactive | inactive | – | – | – | –
CCCCC(CC)C(=O)OCCOCCOCCOCCOC(=O)C(CC)CCCC (centres undefined) | inactive | inactive | inactive | inactive | – | –
CC1=NN(c2ccc(C(=O)O)cc2)C(=O)C1 | inactive | inactive | inactive | 68.6 µM (active) | – | –
CCCCCCCCCOC(C)=O | inactive | inactive | – | – | – | –
C/C(=N/NC(=O)c1ccncc1)C(=O)O | inactive | inactive | – | – | – | –
O=C(CCC1CCN(Cc2ccccc2)CC1)c1ccc2c(c1)NCCCC2 | inactive | inactive | inactive | inactive | – | –
CO[C@H]1O[C@H](CO)[C@@H](O)[C@H](O)[C@H]1O | inactive | inactive | inactive | inactive | – | –
CC(N)CN (centres undefined) | inactive | inactive | – | – | – | –
Cc1cc(OI)c(C(C)C)cc1-c1cc(C(C)C)c(OI)cc1C | inactive | inactive | inactive | inactive | inactive | –
CCN(CC)CCNC(=O)c1ccc(NC(C)=O)cc1 | inactive | inactive | inactive | inactive | – | inactive
CC(C)CCCC(=O)O | inactive | inactive | inactive | inactive | inactive | –
CC(C)CCCCCCOC(=O)CCCCC(=O)OCCCCCCC(C)C | inactive | inactive | inactive | inactive | – | –
CCCCC(CC)CNCC(CC)CCCC (centres undefined) | inactive | inactive | inactive | inactive | – | –
CCCCCCOC(=O)C(C)C | inactive | inactive | inactive | inactive | inactive | –
CC(C)c1nnc2ccc(-c3ocnc3-c3cc(F)ccc3F)cn12 | inactive | inactive | 27.3 µM (active) | inactive | inactive | –
O=C(OCCOCCO)c1ccccc1Nc1cccc(C(F)(F)F)c1 | inactive | inactive | inactive | inactive | – | –
COc1ccc(C(=O)c2cccc(O)c2)c(OC)c1 | inactive | inactive | inactive | inactive | inactive | –
